Giardia FBPA inh – qHTS Assay for Inhibitors of Fructose-1,6-bisphosphate Aldolase from Giardia Lamblia; purified Giardia FBPA; actives 0.71% (n = 290,000); Potency, µM (titrated, usually from 59.6 µM), for the others: at the highest dose activity, negative = inhibition, most hits filed as inhibitors; AID 2451, 2010; A8B2U2; also: potency is read from the fitted curve at half-maximal effect; % is scaled to controls: 0 for no effect and ±100 for the full control effect; nearly all actives have a fitted effect of over 55% in size
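40 nM FBPA preincubated 10 min at RT with compound (up to 57.5 uM final), then substrate plus GAPDH/TPI/NAD/arsenate coupling and diaphorase/resazurin added. Fluorescence read after 20 min at RT, 525/598 nm.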
LmPK inhibitor – qHTS Assay for Inhibitors of Leishmania Mexicana Pyruvate Kinase (LmPK). Potency, µM (doses to about 57.5 µM), without a hit: at the highest dose activity change, negative = inhibition, most hits filed as inhibitors. Q27686. actives 0.37% (n = 290,000). purified LmPK, Kinase-Glo ATP luminescence, 1 h; also: potency is read from the fitted curve at half-maximal effect; % is scaled to controls: 0 for no effect and ±100 for the full control effect
Target sequence (Q27686 whole entry, looked up): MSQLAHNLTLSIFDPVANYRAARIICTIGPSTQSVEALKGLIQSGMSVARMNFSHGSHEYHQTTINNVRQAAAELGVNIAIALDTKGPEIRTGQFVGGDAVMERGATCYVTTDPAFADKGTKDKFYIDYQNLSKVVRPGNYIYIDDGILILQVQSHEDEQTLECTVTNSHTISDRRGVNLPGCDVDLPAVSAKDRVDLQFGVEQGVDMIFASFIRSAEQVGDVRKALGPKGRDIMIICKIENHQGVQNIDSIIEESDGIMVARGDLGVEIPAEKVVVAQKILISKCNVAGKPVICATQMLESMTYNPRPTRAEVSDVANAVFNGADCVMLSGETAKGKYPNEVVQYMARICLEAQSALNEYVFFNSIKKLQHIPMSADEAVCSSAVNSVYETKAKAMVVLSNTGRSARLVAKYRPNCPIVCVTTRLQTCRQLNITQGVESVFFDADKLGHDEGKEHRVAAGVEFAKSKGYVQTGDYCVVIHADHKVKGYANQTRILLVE
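Purified LmPK (0.1 nM) converted ADP (0.1 mM) to ATP with PEP (0.5 mM) in imidazole buffer pH 7.2 with KCl and MgCl2, 1 h at room temperature. ATP was read by Kinase-Glo luminescence; data normalized to uninhibited and no-enzyme controls.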
Cycloheximide cs – Cycloheximide Counterscreen for Small Molecule Inhibitors of Shiga Toxin; actives 12% (n = 300,000); cell reporter, cycloheximide protein synthesis inhibition counterscreen; max response, %; in the data active = max response mostly above about 13%, no sharp cut-off; inactive = mostly below about 14%; also: read at 38.3 µM for the half of the compounds with a filed dose; 0% is about no effect
Shiga toxin inh – A qHTS for Small Molecule Inhibitors of Shiga Toxin; Vero cells, Shiga toxin protein synthesis inhibition reporter; actives 9.2% (n = 290,000); inhibition, % at 38.7 µM; in the data active = inhibition mostly above about 28%, no sharp cut-off; inactive = mostly below about 43%; also: 0% is about no effect
Tb PYK inh – qHTS of Trypanosoma Brucei Inhibitors; TbPYK enzyme, Kinase-Glo Plus ATP luminescence, 45 min; actives 0.12% (n = 410,000); pyruvate kinase (Trypanosoma brucei), Q57TT1; Potency, µM (series often up to 76.8 µM), for the others: at the top dose activity, negative = inhibition, most hits filed as inhibitors; AID 624173, 2012; also: potency is read from the fitted curve at half-maximal effect; % is scaled to controls: 0 for no effect and ±100 for the full control effect; nearly all actives have a fitted effect of over 50% in size
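Screened from lowest to highest concentration, compounds were pinned into TbPYK/substrate mixtures, and ADP (130 uM final) was added. Plates sat at room temperature for 45 min prior to Kinase-Glo Plus detection by luminescence.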
Sm TGR block – qHTS Assay for the Inhibitors of Schistosoma Mansoni Peroxiredoxins; purified TGR, DTNB reduction, TNB absorbance 405 nm; Potency, µM (titrated, usually from 114 µM), inactives show at the highest dose activity change, negative = inhibition, hits mostly inhibitors; actives 3% (n = 360,000); AID 485364, 2010; also: potency is read from the fitted curve at half-maximal effect; % is scaled to controls: 0 for no effect and ±100 for the full control effect; nearly all actives have a fitted effect of over 60% in size
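First, TGR (20 nM dispensed) and NADPH were mixed with compound. Second, a 15 min room-temperature incubation followed. Third, further NADPH and then DTNB were added to start the reaction. Finally, TNB absorbance was monitored kinetically.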
Starred values were filed as active, the others as inactive; ? = inconclusive; · = no result shown; + = active, no number; [ ] = another dose, or the depositor's remark. This is one part of a sample in which hits are shown more often than they occur. Unless noted, calls follow the shape of the dose curve; as a rule, active = well fitted curve in the direction sought with a large enough effect; inconclusive = small, poorly fitted or top-dose-only effect, or another doubt; inactive = no such curve, though single readings can be large; an effect the other way counts as inactive or inconclusive.

SMILES	Giardia FBPA inh	LmPK inhibitor	Cycloheximide cs	Shiga toxin inh	Tb PYK inh	Sm TGR block
CCCCn1cnc2c(oc3nc4c(cc32)CCCC4)c1=O	-1%	-10%	26*	46	-2%	-6%
COc1ccc(NC(=O)C2CCCN2S(=O)(=O)c2ccc3c(c2)CCCC(=O)N3)cc1Cl (configuration not stated)	·	·	·	·	3%	8%
CC1CCc2c(sc(NC(=O)c3ccccc3C(=O)O)c2C#N)C1 (configuration not stated)	-1%	1%	10	43	1%	0%
COc1ccc(OC)c(/C=C2/Sc3ccccc3C2=O)c1	-5%	-3%	-2	20	-16%	0%
COc1ccc(S(=O)(=O)N2CCC(C(=O)Nc3nccs3)CC2)cc1	·	-11%	42*	101*	2%	-36%
CCOC(=O)C(NC(=O)CC)(Nc1ccccc1)C(F)(F)F (configuration not stated)	1%	-1%	-2	-9	-1%	-1%
COc1cc(/C(C)=N/NC(=O)CSc2nncn2C)ccc1OCc1ccccc1Cl	7%	-3%	38*	84*	5%	3%
Cc1ccc(NC(=O)c2sc(N)nc2C)cc1	0%	-7%	37*	54*	-6%	12%
Cc1ccc(-n2c(C)c(C)c3c(NCCO)ncnc32)cc1	2%	0%	40*	61*	0%	-7%
O=C(CC1N=C2c3ccccc3N=C(SCc3ccccc3Cl)N2C1=O)NC1CCCCC1 (configuration not stated)	·	·	·	·	2%	4%
COc1ccc(S(=O)(=O)N2Cc3ccccc3CC2C(=O)Nc2ccc3c(c2)OCO3)cc1 (configuration not stated)	-17%	-1%	47*	79	-7%	-14%
O=C(/C=C/c1ccc(Br)o1)Nc1nnc(C2CC2)s1	-3%	0%	14	29	·	11µM*
CCOC(=O)OCC1OC(C#Cc2ccccc2)C=CC1OC(=O)OCC (configuration not stated)	-2%[12.9 µM]	·	·	·	·	·
O=C(COC(=O)c1ccccc1Br)NCC1CCCCC1	·	·	·	·	2%	·
COc1cc(NC(=O)c2ccccc2)c(OC)cc1NC(=O)Cc1ccc(C)cc1	8%	5%	1	-9	-2%	-3%
COC(=O)c1ccc(CSc2ccc3nnc(-c4cccc(F)c4)n3n2)o1	-20%	-4%	0	-8	?	25µM*
CC(C)NC(=O)/C(C#N)=C/c1ccc2c(c1)OCCO2	21%	-5%	22*	85*	2%	0%
CC(C)CC(=O)NC(=S)NCCc1ccccc1	-10%	3%	26*	57*	1%	?
O=C(COC(=O)Cn1cnc2ccccc21)Nc1cc(S(=O)(=O)N2CCOCC2)ccc1Cl	0%	2%	-7	6	-6%	4%
CCc1ccc(Nc2nnc(-n3nc(C)cc3C)c3ccccc23)cc1	·	·	·	·	-3%	-3%
O=C(COC(=O)c1ccc(S(=O)(=O)NCc2ccco2)cc1)Nc1ncc(Cl)cc1Cl	-3%	4%	-4	8	-1%	-23%
O=C(NCc1ccccc1)c1cc2ccccc2oc1=O	-4%	1%	50*	44*	-2%	4%
Oc1ccc(Br)cc1C=Nc1ccc(Cl)cc1	-4%	-5%[11.5 µM]	3	13	2%	-3%
COc1ccc(C(=O)Nc2ccc3oc(-c4ccc(OC)cc4)nc3c2)cc1	·	·	·	·	2%	3%
Cn1cccc1CC(=O)N/N=C/C=C/c1ccco1	?	4%	3	20	-8%	11µM*
SMILES	Giardia FBPA inh	LmPK inhibitor	Cycloheximide cs	Shiga toxin inh	Tb PYK inh	Sm TGR block
Cc1ccc(Cn2cnc3c(oc4ccccc43)c2=O)cc1	·	·	·	·	-2%	-6%
Fc1cccc2sc(N3CCCC3)nc12	8%	-20%	43*	89*	-6%	11%
COc1ccccc1Nc1nc(N)nc(CSC(=S)N2CCN(c3ccccc3)CC2)n1	-1%	-8%	18	21	-1%	5%
CC1CCCC(C)N1C(=O)CSc1nc2ccccc2c(=O)[nH]1 (configuration not stated)	2%	3%	0	17	-8%	99%
Cc1noc(-c2ccc(NCc3ccccc3)c([N+](=O)[O-])c2)n1	·	·	·	·	0%	-2%
COc1ccc(Cl)cc1NC(=O)C/C(C)=N/NC(=O)c1ccccc1Cl	1%	5%	12	·	0%	-27%
COCCOC(=O)c1c(C)oc2ccc(OCc3ccccc3)cc12	5%	6%	-4	-5	-3%	0%
Cc1ccc2sc(-c3ccc(NC(=O)c4cc(-n5cnnc5)ccc4Cl)cc3)nc2c1	17%	-8%	62*	134*	16%	0%
COc1cc2ccccc2cc1C(=O)Nc1ccc(N2CCN(C)CC2)cc1	1%	-2%	43*	60	·	11%
CCCn1c(=O)c2sccc2n2c(CCCC(=O)NCCc3ccc(Cl)cc3)nnc12	·	·	·	·	-4%	-1%
COc1cccc(C2C(=O)N(C3CCCCC3)CC(=O)N2Cc2ccc(Cl)cc2)c1 (configuration not stated)	·	·	·	·	7%	10%
Cc1ccnc2nc(C(=O)Nc3nc4ccccc4s3)nn12	-23%	-16%	45*	62*	-1%	6%
O=S(=O)(c1ccc(Cl)s1)N1CCCc2cccc(O)c21	-25%	-1%	50*	84*	2%	-25%
COc1ccc(C2=NN(S(C)(=O)=O)C(c3cccs3)C2)cc1 (configuration not stated)	-2%	?	41*	60*	-1%	3%
COc1ccc(N2CC(O)=C(c3nc4ccccc4s3)C2=N)cc1	20%	3%	20*	68	-2%	16%
CCOC(=O)c1c(S(=O)(=O)N2CCC(C(=O)N3CCN(c4ccc(F)cc4)CC3)CC2)c(C)n(C)c1C	·	·	·	·	-13%	-18%
CCc1ccc(Nc2ncnc3nc[nH]c23)cc1	-3%	0%	27*	62*	-17%	9%
Cc1cccc(-c2nc3c4ccccc4nc(N4CCN(c5ccccc5F)CC4)n3n2)c1	·	·	·	·	6%	-1%
CC(C)(C)c1cc(NC(=O)c2cccnc2)no1	16%	-26%	31*	79	-4%	2%
O=[N+]([O-])c1ccc2c(c1)N([O-])C1(CCCCC1)[N+]2=O	7.9µM*	-28%	0	19	?	2.8µM*
CC(=O)Nc1cccc(Oc2nc(NCCN(C)C)nc3ccsc23)c1	·	·	·	·	-1%	·
Cc1cc(=O)c(C(=O)O)nn1-c1cccc(C(F)(F)F)c1	-3%	-3%	-3	-8	9%	-4%
Cc1ccc(Nc2nc(=O)c3cccnc3s2)cc1	-25%	-5%	26*	72*	11%	5%
Cc1ccccc1-n1nc(CO)c(C(=O)NCc2cccs2)n1	·	·	·	·	3%	0%

Bioassay records deposited in PubChem by National Center for Advancing Translational Sciences (NCATS).
